Inconclusive results are not listed. Where a call stands in place of a potency, no number is given. The source made the active and inactive calls. Calls follow the shape of the dose curve; as a rule, active = well fitted inhibition curve with a large enough effect; inconclusive = small, poorly fitted or top-dose-only effect; inactive = no such curve, though single readings can be large or run the other way.

5 molecules from PubChem BioAssay AID1845227 (National Center for Advancing Translational Sciences (NCATS), 2023) can be followed below.

The target of this test is Luciferin 4-monooxygenase (Photinus pyralis) (UniProt P08659). Put plainly: Confirmatory firefly luciferase (FLuc) qHTS assay for identification of artifact compounds. The note with it: purified FLuc enzyme, luminescence, 5 min; series mostly up to 38.9 µM. The source says:
PI: Alexander Tropsha Ph.D. UNC Eshelman School of Pharmacy University of North Carolina, Chapel Hill, North Carolina Hits from high-throughput screening (HTS) of chemical libraries are often false positives due to their interference with the assay detection technology. In response to this problem, we generated the largest publicly available library of chemical liabilities and developed a free webtool to predict HTS artifacts, both of which are described herein. More specifically, we generated, curated, and integrated HTS datasets for thiol reactivity, redox activity, and luciferase (firefly and nano) activity. Using these curated datasets, we developed and validated several Quantitative Structure-Interference Relationship (QSIR) models to predict nuisance behavior. […] These models were employed for virtual profiling of the National Center for Advancing Translational Science's (NCATS) in-house library, and 256 compounds for each assay were selected for the experimental validation of nuisance behavior. The BA for these external predictions ranged from 58 to 78% for compounds within the applicability domains of the models. […] The models developed in this study, along with aggregation models previously developed by our group (SCAM Detective) were implemented in "Liability Predictor," an online tool which may be used as part of chemical library design or for triaging HTS hits. Both the models and the curated datasets are publicly available at https://liability.mml.unc.edu/.
PROTOCOL TABLE SEQUENCE No. (e.g., 1, 2, 3, etc.); […] (e.g., Cells, Incubation, Reagent, etc.); VALUE; DESCRIPTION. 1; Reagent; 3 uL; Luciferase substrate mixture. 2; Compounds and control; 16 nL; Kalypsis pin tool (Wako USA) equipped with a 1536-well pin head. 3; Incubation; 15 min. 4; Reagent; 1 uL; Luciferase enzyme. 5; Incubation; 5 min. 6; Detection; Luminescence, ViewLux microplate reader. NOTES (numbers refer to Sequence numbers above) 1. 3 uL of luciferase substrate mixture containing D-luciferin and ATP (final concentrations of 10 uM and 10 uM, respectively) in assay buffer (10 mM Mg-acetate, 0.01% Tween-20, 0.05% bovine serum albumin, 50 mM Tris acetate, pH 7.6) was dispensed into all wells of a 1536-well assay plate (solid-bottom white plate; Greiner Bio One, Monroe, NC). 2. A Wako Pin-tool (Wako Automation, Richmond, VA) was used to transfer 16 nL of compounds (consisting of 7-plates in qHTS format, final concentration range 18.3 nM to 114 uM) or control PTC124 (final concentration range 1.22 nM to 40 uM). 3. 15 min. incubation at room temperature protected from light. 4. 1 uL of luciferase enzyme (final concentration 10 nM, Photinus pyralis luciferase) or buffer was dispensed for a final assay volume of 4 uL. 5. Plates were centrifuged (121xg, 15 seconds) and incubated for 5 minutes. 6. Samples were read for luminescence on a ViewLux CCD imager (PerkinElmer). Data were normalized to no-enzyme (0% activity) and no-inhibitor (DMSO; 100%) controls and the resulting percent inhibition data were fitted to a 4-parameter Hill equation using NCATS in-house software.
Potency is read from the fitted curve at half-maximal effect.

On to `CN(C)[C@@H]1C(=O)C(C(N)=O)=C(O)[C@@]2(O)C(=O)C3=C(O)c4c(O)ccc(Cl)c4[C@@](C)(O)[C@H]3C[C@@H]12`, for which the Potency result is “inactive”. Next, `C[C@@]12CCC(OS(=O)(=O)O)C[C@@H]1CCC1C2CC[C@]2(C)C(=O)CCC12` (stereo not given in full): “inactive”; `O=C(O)c1cc[c]([Hg][S]c2ncnc3nc[nH]c23)cc1`: 12.2 µM (active).

As for `CC(=O)OCC(=O)[C@H]1CC[C@H]2[C@@H]3CC[C@H]4C[C@H](O)CC[C@]4(C)[C@H]3C(=O)C[C@]12C`, the Potency entry was “inactive”. As for `COC(=O)[C@]1(C)CC[C@@]2(C)CC[C@@]3(C)C4=CC=C5C(=CC(=O)C(O)=C5C)[C@@]4(C)CC[C@@]3(C)C2C1` (stereo not given in full), the entry is “inactive”.
